Screens as filed in PubChem.
The list is not random: actives were taken first. Their share in the collection is about 3.5%.
TEAD-YAP block: TEAD-YAP interaction inhibition, primary screen, TEAD-YAP interaction inhibitor project, luminescence, HEK-TIYL cells; TEAD-Gal4/YAP UAS-luciferase luminescence; inhibition, % at 9.12 µM; 640,000 compounds, 1.4% hits; in the data active = inhibition above about 32%;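 also: 0% = median of test compound wells and 100% = reference inhibitor wells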
FBW7 act: FBW7 E3 ligase activators, primary screen, biochemical, AlphaScreen, human; F-box/WD repeat-containing protein 7 (Homo sapiens), Q969H0; AlphaScreen FBW7–phospho-cyclin E peptide binding, activator screen; normalized activity (activation), % at 26.1 µM; 650,000 compounds, 0.13% hits; in the data active = normalized activity above about 1.9%;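 also: purified mutant Fbw7 with reduced substrate affinity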
MITF primary: MITF inhibitors, primary screen, biochemical, AlphaScreen, human; Microphthalmia-associated transcription factor (Homo sapiens), O75030; AlphaScreen MITF homodimerization, bead proximity signal; inhibition, % at 2.6 µM; 650,000 compounds, 0.91% hits; AID 1259374, 2018; in the data active = inhibition above about 50%;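 also: 0% = vehicle wells with protein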
Target sequence (O75030 whole entry, looked up): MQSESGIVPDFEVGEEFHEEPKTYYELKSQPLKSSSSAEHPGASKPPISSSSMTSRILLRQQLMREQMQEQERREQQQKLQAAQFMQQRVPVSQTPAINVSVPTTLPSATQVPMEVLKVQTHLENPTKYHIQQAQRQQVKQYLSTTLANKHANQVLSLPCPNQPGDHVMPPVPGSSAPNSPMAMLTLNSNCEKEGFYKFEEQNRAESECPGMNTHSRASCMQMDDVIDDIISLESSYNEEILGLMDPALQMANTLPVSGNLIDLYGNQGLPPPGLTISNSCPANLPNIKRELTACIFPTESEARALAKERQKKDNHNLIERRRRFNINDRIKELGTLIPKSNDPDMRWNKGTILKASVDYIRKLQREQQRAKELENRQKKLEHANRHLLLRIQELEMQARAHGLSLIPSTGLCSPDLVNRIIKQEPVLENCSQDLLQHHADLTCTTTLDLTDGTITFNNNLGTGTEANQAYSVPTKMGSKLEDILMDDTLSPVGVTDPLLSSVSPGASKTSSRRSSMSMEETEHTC
GPR151 ag: activators of human GPR151, primary screen, cell-based, PathHunter beta-arrestin, luminescence. PathHunter beta-arrestin GPR151 cells. activation, % at 11.2 µM. 650,000 compounds, 1% hits; in the data active = activation above about 4.9%;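 also: 0% = median of compound wells and 100% = cells with positive control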
MITF confirm: MITF inhibitors, retest of hits, confirmation, biochemical, AlphaScreen, triplicate | AlphaScreen MITF homodimerization, biotin/His-MITF beads | shares compounds with MITF primary | inhibition, % at 2.6 µM | 4,700 compounds, 16% hits;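 active = inhibition above a cutoff derived from the DMSO control wells, cut at about 28% in these data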;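 also: 0% = MITF dimer wells with DMSO only; inhibitors lower the bead chemiluminescence by keeping MITF from dimerizing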
AS interf DR: AlphaScreen optical interference compounds, dose response, counter-screen, biochemical, HTS. AlphaScreen optical interference counterscreen, cell-free. IC50, µM. shares compounds with MITF primary. AID 1259373, 2018. 480 compounds, 6% hits; call rule not given here
AlphaScreen intf2: AlphaScreen optical interference compounds, counter-screen for MITF inhibitor project, biochemical, triplicate; shares compounds with MITF primary; LysRS AlphaScreen counterscreen, signal interference; inhibition, % at 2.6 µM; 4,700 compounds, 7.6% hits; AID 1259376, 2018;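 active = inhibition above a cutoff derived from the DMSO control wells, cut at about 30% in these data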
* marks the source's active call; other numbers are inactive results.

What do the screens show for `CN1CCC(N(C)Cc2ccc(F)c(Br)c2)CC1`?
TEAD-YAP block: -12; FBW7 act: 1; MITF primary: 54*; GPR151 ag: -1; MITF confirm: 18; AlphaScreen intf2: 17

What do the screens show for `NC(=O)c1c(NC(=O)c2ccccc2)sc2c1CCCCC2`?
TEAD-YAP block: -12; FBW7 act: 0; MITF primary: 12; GPR151 ag: 1

What do the screens show for `COc1ccc(S(=O)(=O)N2CCC(N3CCN(Cc4ccccc4)CC3)CC2)cc1`?
TEAD-YAP block: 7; FBW7 act: 0; MITF primary: 78*; GPR151 ag: 0; MITF confirm: -2; AlphaScreen intf2: 0

How did O=C(O)Cc1ccc(OC(F)F)cc1 do in these assays?
TEAD-YAP block: 3; FBW7 act: 1; MITF primary: 2; GPR151 ag: 3

Results for COc1cc(NC(=O)c2csc(-c3cccc(C(C)=O)c3)n2)cc(OC)c1OC ?
TEAD-YAP block: 30; FBW7 act: 0; MITF primary: 13; GPR151 ag: -1

What do the screens show for `O=[N+]([O-])c1ccccc1CN1CCC(N2CCCCCC2)CC1`?
TEAD-YAP block: 6; FBW7 act: 0; MITF primary: 79*; GPR151 ag: 0; MITF confirm: 4; AlphaScreen intf2: 0

How did CCOC(=O)c1c(NC(=O)c2ccccc2)sc2c1CCC/C2=N/O do in these assays?
TEAD-YAP block: -10; FBW7 act: 0; MITF primary: -18; GPR151 ag: -2

What do the screens show for `CCOC(=O)c1cc(-c2ccccc2)sc1NC(=O)CCN1CCN(C)CC1`?
TEAD-YAP block: -8; FBW7 act: 0; MITF primary: 58*; GPR151 ag: 2; MITF confirm: 1; AlphaScreen intf2: 18

How did CN(CC(=O)Nc1c2c(nc3c1CCC3)CCCC2)Cc1ccccc1 do in these assays?
TEAD-YAP block: 0; FBW7 act: 0; MITF primary: 68*; GPR151 ag: -1; MITF confirm: 2; AlphaScreen intf2: 1

Results for Cc1ccc(-c2nnc(Nc3ccc(F)cc3)c3ccccc23)cc1S(=O)(=O)NCC1CCCO1 (stereo not drawn) ?
TEAD-YAP block: 25; FBW7 act: 0; MITF primary: 2; GPR151 ag: -1

What do the screens show for `CCCCNCCOc1ccccc1F`?
TEAD-YAP block: 3; FBW7 act: 0; MITF primary: 65*; GPR151 ag: -1; MITF confirm: -4; AlphaScreen intf2: -7

Results for Clc1cccc(CN2CCN(CC3CC4C=CC3C4)CC2)c1 (stereo not drawn) ?
TEAD-YAP block: -1; FBW7 act: 0; MITF primary: 74*; GPR151 ag: 1; MITF confirm: 13; AlphaScreen intf2: 18

How did Cc1nc(C)c(-c2csc(Nc3ccc(F)cc3)n2)s1 do in these assays?
TEAD-YAP block: -43; FBW7 act: 0; MITF primary: 8; GPR151 ag: -1

Results for COc1ccc(CN2CCSCC2)cc1OCc1ccccc1 ?
TEAD-YAP block: -2; FBW7 act: 0; MITF primary: 15; GPR151 ag: 0

How did CCOC(=O)N1CCN(S(=O)(=O)c2cccc(C#N)c2)CC1 do in these assays?
TEAD-YAP block: 2; FBW7 act: 0; MITF primary: -1; GPR151 ag: 1

Results for COc1cc(C(=O)N2CCN(Cc3ccc(Br)cc3)CC2)cc(OC)c1OC ?
TEAD-YAP block: -3; FBW7 act: 0; MITF primary: 54*; GPR151 ag: 0; MITF confirm: 9; AlphaScreen intf2: 9

What do the screens show for `O=C(C1CCCN(Cc2cccc([N+](=O)[O-])c2)C1)N1CCc2ccccc2C1` (stereo not drawn)?
TEAD-YAP block: 8; FBW7 act: 0; MITF primary: 51*; GPR151 ag: 0; MITF confirm: 9; AlphaScreen intf2: 17

How did COc1ccc(C(CNc2nnnn2-c2ccccc2)N2CCOCC2)cc1 (stereo not drawn) do in these assays?
TEAD-YAP block: 1; FBW7 act: 0; MITF primary: 51*; GPR151 ag: 1; MITF confirm: 3; AlphaScreen intf2: 0

Results for O=C(c1ccccc1F)N1CCN(Cc2ccccc2Br)CC1 ?
TEAD-YAP block: 1; FBW7 act: 0; MITF primary: 54*; GPR151 ag: 0; MITF confirm: 9; AlphaScreen intf2: 13

Results for CCc1nnc2n1N(C(C)=O)C(c1ccc(Cl)cc1)=C(C(C)=O)S2 ?
TEAD-YAP block: 19; FBW7 act: 0; MITF primary: 2; GPR151 ag: 0

Results for N=c1oc2ccc([N+](=O)[O-])cc2cc1C(=O)Nc1ccc(Cl)cc1 ?
TEAD-YAP block: 0; FBW7 act: 1; MITF primary: 13; GPR151 ag: -1

Results for O=C(COC(=O)CC1CC2CCC1C2)NC1CC1 (stereo not drawn) ?
TEAD-YAP block: -4; FBW7 act: 0; MITF primary: -3; GPR151 ag: 0

What do the screens show for `NS(=O)(=O)c1ccc(CNc2ccc3ncc(-c4cccc(C(=O)O)c4)n3n2)cc1`?
TEAD-YAP block: 0; FBW7 act: 0; MITF primary: 69*; GPR151 ag: 1; MITF confirm: 9; AlphaScreen intf2: 11

How did NC(=O)CSc1nnc(NC(=O)c2ccccc2Cl)s1 do in these assays?
TEAD-YAP block: -25; FBW7 act: 0; MITF primary: 4; GPR151 ag: 0

What do the screens show for `CN(C)c1ccc(C2C3C(=O)N(c4ccccc4)C(=O)C3ON2c2ccc(Cl)cc2)cc1` (stereo not drawn)?
TEAD-YAP block: -13; FBW7 act: 0; MITF primary: -5; GPR151 ag: 0

Results for COc1ccc(OCCSc2ncnc3sccc23)cc1 ?
TEAD-YAP block: 9; FBW7 act: 0; MITF primary: -2; GPR151 ag: 0

How did Cc1[nH]n(-c2ncc(C(=O)O)c(=O)[nH]2)c(=O)c1Cc1ccccc1 do in these assays?
TEAD-YAP block: 0; FBW7 act: 0; MITF primary: 83*; GPR151 ag: 1; MITF confirm: 64*; AlphaScreen intf2: 95*

What do the screens show for `COc1cc(/C=C/C(=O)c2ccc(F)cc2)cc(OC)c1OC`?
TEAD-YAP block: 26; FBW7 act: 0; MITF primary: 2; GPR151 ag: 4

How did Cc1cccc(Nc2nc(-c3ccc(O)cc3)cs2)c1 do in these assays?
TEAD-YAP block: -46; FBW7 act: 0; MITF primary: 67*; GPR151 ag: -1; MITF confirm: 8; AlphaScreen intf2: 21
